Inconclusive results are not listed. A call without a number means that no potency is given here. Activity calls are given as the source filed them. Calls follow the shape of the dose curve; as a rule, active = well fitted cell-killing curve with a large enough effect in the repeat runs; inconclusive = weak or mixed curves, or effect the other way; inactive = no such curve, though single readings can be large or run the other way.
Potency is read from the fitted curve at half-maximal effect.

This assay in a line: qHTS assay to identify small molecule agonists of the vitamin D receptor (VDR) signaling pathway - cell viability counter screen (AID 743224). Also: nearly all actives have a fitted effect of over 50% in size. The settings on record: VDR-bla HEK293T viability, CellTiter-Glo luminescence, 16 h; series mostly up to 62.6 µM. The source says:
U.S. Tox21 Program National Center for Advancing Translational Sciences [NCATS] NIH Chemical Genomics Center [NCGC] U.S. Environmental Protection Agency [EPA] National Institutes of Environmental Health Sciences [NIEHS] National Toxicology Program [NTP] U.S. Food and Drug Administration [FDA] Tox21 Assay Overview: The vitamin D receptor (VDR), a member of nuclear hormone receptor superfamily, plays a critical role in calcium homeostasis and bone metabolism. It is also involved in cell differentiation and growth, and thrombogenicity. […] The cytotoxicity of the Tox21 compound library against the VDR-bla cell line was tested in parallel by measuring the cell viability using CellTiter-Glo assay (Promega, Madison, WI) in the same wells.
Tox21 Assay Protocol Summary: VDR-bla cells were dispensed at 2,000 cells/6 uL/well into black wall/clear-bottom 1536-well plates using a Multidrop Combi (Thermo Fisher Scientific, Waltham, MA) dispenser. After the assay plates were incubated at a 37C and 5% CO2 for 4 h, 23 nL of compounds dissolved in DMSO, positive controls or DMSO only was transferred to the assay plate by a Pintool station (Kalypsys, San Diego, CA). The plates were incubated at 37C and 5% CO2 for 16 h. After 1 uL of LiveBLAzerTM B/G FRET substrate was added using a Bioraptr Flying Reagent Dispenser (FRD) workstation (Beckman Coulter, Indianapolis, IN, USA), the plates were incubated at room temperature for 2 h, and fluorescence intensity was measured by an Envision plate reader (PerkinElmer, Shelton, CT). For cell viability readout that measures cytotoxicity, 3 ul/well of CellTiter-Glo reagent was added into the assay plates using a FRD. After 30 min incubation at room temperature, the luminescence intensity in the plates was measured using a ViewLux (PerkinElmer) plate reader.
A general note: Quantitative high-throughput screening tests each substance at several concentrations.
Consider `OCc1cc(C(O)CNCCCCCCOCCCCc2ccccc2)ccc1O` (stereo not given), for which the Potency result was “inactive”.

For the compound `CN1CCC(N(Cc2cccs2)c2ccccc2)CC1`, the Potency was 33.5 µM (active).

As to `COc1ccc(C)cc1[N+](=O)[O-]`, the Potency result was “inactive”.

Take `COCCCN1CCC(NC(=O)c2cc(Cl)c(N)c3c2OCC3)CC1`: the Potency entry was “inactive”.

On to `CN(C)c1ccc(CCO)cc1`, for which the Potency result is “inactive”.

Take `Cc1cccc(Nc2ccccc2)c1`: the Potency result is “inactive”.

Consider `C1CCCNCCC1`, for which the Potency entry was “inactive”.

As to `CN(C)c1ccc(C(c2ccccc2)c2ccc(N(C)C)cc2)cc1`, the Potency entry is “inactive”.

On to `NCC(=O)CCC(=O)O`, for which the Potency entry was “inactive”.

Consider `CC(=O)c1cccc([N+](=O)[O-])c1`, for which the Potency entry was “inactive”.

Take `C[N+]1(CC2COC(c3ccccc3)(C3CCCCC3)O2)CCCCC1` (stereo not given): the Potency entry was “inactive”.

Regarding `C=CCOc1ccccc1OCC(O)CNC(C)C` (stereo not given), the Potency result was “inactive”.

In the case of `CC(=O)[O][Al][O]C(C)=O`, the Potency entry was “inactive”.

For the compound `NS(=O)(=O)c1ccc(N2CCCCS2(=O)=O)cc1`, the Potency result was “inactive”.

Take `C[C@@H]1C[C@H]2[C@@H]3CCC4=CC(=O)C=C[C@]4(C)[C@@]3(F)[C@@H](O)C[C@]2(C)[C@@]1(O)C(=O)COC(=O)c1ccncc1`: the Potency result is “inactive”.

Consider `CC1=CC[C@H](C(C)C)C=C1`, for which the Potency result was “inactive”.

Turning to `CC(C)C[C@H]1C(=O)N2CCC[C@H]2[C@]2(O)O[C@](NC(=O)[C@@H]3C=C4c5cccc6[nH]c(Br)c(c56)C[C@H]4N(C)C3)(C(C)C)C(=O)N12`, the Potency result was “inactive”.

`c1ccc(CNCCNCc2ccccc2)cc1`: the Potency entry was “inactive”.

Turning to `CCC(C)O` (stereo not given), the Potency result is “inactive”.

Take `O=C1OC(=O)C2C3C=CC(C3)C12` (stereo not given): the Potency result was “inactive”.

`C[N+](C)(C)CCOC(=O)CCC(=O)OCC[N+](C)(C)C`: the Potency result is “inactive”.

In the case of `CC(C)(C)Cl`, the Potency result was “inactive”.

With `CN1CCN(C(c2ccccc2)c2ccccc2)CC1`, the Potency entry is “inactive”.

Turning to `CC(=O)OC[C@H]1O[C@@H](n2ncc(=O)[nH]c2=O)[C@H](OC(C)=O)[C@@H]1OC(C)=O`, the Potency entry was “inactive”.

Turning to `Nc1c(CC(=O)O)cccc1C(=O)c1ccc(Br)cc1`, the Potency entry is “inactive”.

In the case of `CC1(c2ccccc2)OC(C(=O)O)=CC1=O` (stereo not given), the Potency result is “inactive”.

For the compound `CCCCCCCN`, the Potency entry is “inactive”.

Turning to `Nc1cccc([N+](=O)[O-])c1`, the Potency entry was “inactive”.

Consider `CC(CSC(=O)c1ccccc1)C(=O)N1C[C@@H](Sc2ccccc2)C[C@H]1C(=O)O` (stereo not given in full), for which the Potency result is “inactive”.

Consider `CCCCCCCCCCCCN1CCCCCC1=O`, for which the Potency is 30.9 µM (active).

Take `CCCCCCCCCCCCCCOS(=O)(=O)O`: the Potency is 43.6 µM (active).

As to `O=[N+]([O-])c1cccc(S(=O)(=O)O)c1`, the Potency result is “inactive”.

With `C[C@@H]1C[C@H]2O[C@@]3(O[C@@H]2C(C)(C)O)[C@H](O)[C@@]2(C)[C@@H]4CC[C@H]5C(C)(C)[C@@H](O[C@@H]6OC[C@@H](O)[C@H](O)[C@H]6O)CC[C@@]56C[C@@]46CC[C@]2(C)[C@@H]13`, the Potency entry is “inactive”.

`C/C=C/C=C/CO`: the Potency entry is “inactive”.

For the compound `C=C1C(=C/C=C2\CCC[C@]3(C)[C@@H]([C@H](C)/C=C/[C@@H](O)C4CC4)CC[C@@H]23)C[C@@H](O)C[C@@H]1O`, the Potency entry was “inactive”.

As for `CCN(CC)CCNC(=O)c1cc(Br)c(N)cc1OC`, the Potency entry was “inactive”.

Take `CCCCCCCCO[C@@H]1O[C@H](CO)[C@@H](O)[C@H](O)[C@H]1O`: the Potency result was “inactive”.

For `CCCCNc1ccc(C(=O)OCCOCCOCCOCCOCCOCCOCCOCCOCCOC)cc1`, the Potency result was “inactive”.

Turning to `Cc1ccc(N=Nc2c(O)c(C(=O)O)cc3ccccc23)c(S(=O)(=O)O)c1`, the Potency result was “inactive”.

For `C/C(=C(\CCOP(=O)(O)O)SC(=O)c1ccccc1)N(C=O)Cc1cnc(C)nc1N`, the activity change, negative = cytotoxicity is -3.71% [at 5.95 µM] (inactive).

The record behind these values is PubChem BioAssay (Tox21).
